Here are results for one sequence from publication PMC7862700, “An all-to-all approach to the identification of sequence-specific readers for epigenetic DNA modifications on cytosine”.

Assay in all cases: DAPPL (digital affinity profiling via proximity ligation, sequencing); 10 mM Tris-HCl pH 7.5, 50 mM NaCl, 1 mM DTT, 4% glycerol, room temperature, 30 min; GST-TFs on glutathione beads, 16-mer random dsDNA library, 0.1% formaldehyde crosslink after washing; high values mean tight binding
In one assay the target is T1, FEV (Homo sapiens, UniProt Q99581 1-238).
T1 sequence: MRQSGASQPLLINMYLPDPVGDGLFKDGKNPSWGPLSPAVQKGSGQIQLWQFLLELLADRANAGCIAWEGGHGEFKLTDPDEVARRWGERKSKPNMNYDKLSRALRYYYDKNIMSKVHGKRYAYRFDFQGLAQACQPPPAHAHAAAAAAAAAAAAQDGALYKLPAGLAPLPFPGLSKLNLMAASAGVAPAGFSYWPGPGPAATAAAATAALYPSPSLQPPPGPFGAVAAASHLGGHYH
The following applies: protein: recombinant; tags: N-terminal GST; dsDNA, one strand shown. The method in brief: (§1)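 Binding signal is given per hexamer as its read frequency for a factor divided by its frequency in the tag-only sample. GST-fused human transcription factors were expressed in yeast, captured on glutathione beads, barcoded with DNA and pooled with that sample, then incubated with 200 nmole of a 16-mer random double-stranded DNA library in Tris/NaCl/DTT/glycerol buffer for 30 min at room temperature. The pools were then washed, crosslinked, proximity-ligated, amplified by PCR and sequenced on an Illumina NextSeq500.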

Another assay concerns the target ETV5 (Homo sapiens, UniProt P41161 1-510). The settings on record: protein: recombinant; tags: N-terminal GST; dsDNA, one strand shown. The essentials: as §1
The next assay concerns the target HSF1 (Homo sapiens, UniProt Q00613 1-529). The following applies: protein: recombinant; tags: N-terminal GST; chain copies: 3; dsDNA, one strand shown. The essentials: as §1
The target in the next assay is T2, SPIC (Homo sapiens, UniProt Q8N5J4 1-248).
T2 sequence: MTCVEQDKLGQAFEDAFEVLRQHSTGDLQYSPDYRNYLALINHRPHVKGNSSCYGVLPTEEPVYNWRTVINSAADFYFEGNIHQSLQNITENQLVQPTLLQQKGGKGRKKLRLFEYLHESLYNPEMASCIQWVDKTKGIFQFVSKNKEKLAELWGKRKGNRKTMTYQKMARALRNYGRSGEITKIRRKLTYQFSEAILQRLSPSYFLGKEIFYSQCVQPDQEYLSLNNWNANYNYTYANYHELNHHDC
The settings on record: protein: recombinant; tags: N-terminal GST; dsDNA, one strand shown. The method in brief:
as §1

Another assay deals with ELF4 (Homo sapiens, UniProt Q99607 1-663). The following applies: protein: recombinant; tags: N-terminal GST; dsDNA, one strand shown. The method in brief: as §1
Chain of ELF4 (Q99607 whole entry): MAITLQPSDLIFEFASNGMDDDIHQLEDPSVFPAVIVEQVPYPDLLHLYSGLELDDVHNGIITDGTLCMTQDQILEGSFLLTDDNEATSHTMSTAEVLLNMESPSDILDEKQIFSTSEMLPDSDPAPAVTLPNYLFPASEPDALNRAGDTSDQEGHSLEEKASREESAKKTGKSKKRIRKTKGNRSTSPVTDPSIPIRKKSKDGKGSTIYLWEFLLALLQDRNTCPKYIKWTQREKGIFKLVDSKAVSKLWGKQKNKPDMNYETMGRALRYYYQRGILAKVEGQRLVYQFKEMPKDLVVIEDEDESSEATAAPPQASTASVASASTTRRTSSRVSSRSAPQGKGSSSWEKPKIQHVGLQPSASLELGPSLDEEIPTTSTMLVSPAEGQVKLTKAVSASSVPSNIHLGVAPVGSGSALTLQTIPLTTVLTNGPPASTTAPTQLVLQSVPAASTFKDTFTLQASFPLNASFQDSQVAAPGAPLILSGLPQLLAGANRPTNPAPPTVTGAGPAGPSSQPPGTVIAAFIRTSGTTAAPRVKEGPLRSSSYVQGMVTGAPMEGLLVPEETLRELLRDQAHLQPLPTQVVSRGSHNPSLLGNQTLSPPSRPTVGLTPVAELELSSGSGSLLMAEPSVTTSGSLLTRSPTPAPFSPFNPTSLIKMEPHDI
For another assay, the target named is T3, ELK4 (Homo sapiens, UniProt P28324-2 1-405).
T3 sequence: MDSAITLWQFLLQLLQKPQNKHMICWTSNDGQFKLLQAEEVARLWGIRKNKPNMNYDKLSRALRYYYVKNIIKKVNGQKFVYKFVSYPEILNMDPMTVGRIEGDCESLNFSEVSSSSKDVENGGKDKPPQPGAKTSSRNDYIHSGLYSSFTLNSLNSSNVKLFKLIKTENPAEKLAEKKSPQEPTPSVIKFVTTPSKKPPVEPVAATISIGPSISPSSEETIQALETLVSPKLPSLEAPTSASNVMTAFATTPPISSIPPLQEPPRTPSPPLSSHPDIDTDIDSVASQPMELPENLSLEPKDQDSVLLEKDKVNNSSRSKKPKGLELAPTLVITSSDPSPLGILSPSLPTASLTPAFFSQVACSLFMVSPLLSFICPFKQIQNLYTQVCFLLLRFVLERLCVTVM
The settings on record: protein: recombinant; tags: N-terminal GST; dsDNA, one strand shown. The essentials:
as §1

Another assay deals with T4, ETV2 (Homo sapiens, UniProt O00321 1-342).
T4 sequence: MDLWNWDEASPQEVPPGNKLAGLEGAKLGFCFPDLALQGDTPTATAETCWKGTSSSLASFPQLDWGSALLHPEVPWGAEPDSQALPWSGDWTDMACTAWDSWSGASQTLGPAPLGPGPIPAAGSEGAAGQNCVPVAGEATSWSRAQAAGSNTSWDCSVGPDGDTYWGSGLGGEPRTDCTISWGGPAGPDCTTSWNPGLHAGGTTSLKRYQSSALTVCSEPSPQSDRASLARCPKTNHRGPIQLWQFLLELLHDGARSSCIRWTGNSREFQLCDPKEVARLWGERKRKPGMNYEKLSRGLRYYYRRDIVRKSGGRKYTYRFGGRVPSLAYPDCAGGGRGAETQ
The settings on record: protein: recombinant; tags: N-terminal GST; dsDNA, one strand shown. The essentials:
as §1

A further assay deals with T5, ELF3 (Homo sapiens, UniProt P78545 1-371).
T5 sequence: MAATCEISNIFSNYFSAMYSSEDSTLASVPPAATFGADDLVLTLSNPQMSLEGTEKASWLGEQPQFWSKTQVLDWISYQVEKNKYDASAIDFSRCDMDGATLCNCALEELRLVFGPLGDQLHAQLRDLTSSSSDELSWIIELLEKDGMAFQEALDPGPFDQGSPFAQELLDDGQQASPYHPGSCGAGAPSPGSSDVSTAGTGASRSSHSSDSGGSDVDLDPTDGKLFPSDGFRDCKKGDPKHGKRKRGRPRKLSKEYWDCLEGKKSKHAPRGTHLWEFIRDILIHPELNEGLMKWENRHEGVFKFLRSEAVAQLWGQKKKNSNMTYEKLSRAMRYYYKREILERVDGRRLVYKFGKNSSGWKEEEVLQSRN
The settings on record: protein: recombinant; tags: N-terminal GST; dsDNA, one strand shown. The essentials: as §1

In the next assay the target is CRX (Homo sapiens, UniProt O43186 1-299). The settings on record: protein: recombinant; tags: N-terminal GST; dsDNA, one strand shown. The essentials:
as §1

A further assay addresses ETV1 (Homo sapiens, UniProt P50549 1-477). The settings on record: protein: recombinant; tags: N-terminal GST; dsDNA, one strand shown. The method in brief: as §1
A further assay concerns the target T6, ERF (Homo sapiens, UniProt P50548 1-548).
T6 sequence: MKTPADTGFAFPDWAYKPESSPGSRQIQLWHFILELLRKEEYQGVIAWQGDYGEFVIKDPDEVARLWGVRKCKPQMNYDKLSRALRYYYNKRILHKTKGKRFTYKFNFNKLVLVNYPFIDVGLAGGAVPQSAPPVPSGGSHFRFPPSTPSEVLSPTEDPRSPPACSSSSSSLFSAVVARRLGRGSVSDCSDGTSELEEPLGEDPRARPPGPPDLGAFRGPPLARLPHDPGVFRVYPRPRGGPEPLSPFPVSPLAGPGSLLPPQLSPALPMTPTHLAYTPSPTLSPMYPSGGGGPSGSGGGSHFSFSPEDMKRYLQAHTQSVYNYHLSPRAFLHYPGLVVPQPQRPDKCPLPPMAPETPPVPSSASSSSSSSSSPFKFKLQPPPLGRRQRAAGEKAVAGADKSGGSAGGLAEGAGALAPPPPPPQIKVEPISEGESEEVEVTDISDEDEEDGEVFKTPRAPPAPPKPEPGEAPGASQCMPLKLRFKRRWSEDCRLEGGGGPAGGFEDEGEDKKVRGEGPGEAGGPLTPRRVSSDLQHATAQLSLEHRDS
The settings on record: protein: recombinant; tags: N-terminal GST; dsDNA, one strand shown. The method in brief:
as §1

For the next assay, the target named is T7, ETV3L (Homo sapiens, UniProt Q6ZN32 1-361).
T7 sequence: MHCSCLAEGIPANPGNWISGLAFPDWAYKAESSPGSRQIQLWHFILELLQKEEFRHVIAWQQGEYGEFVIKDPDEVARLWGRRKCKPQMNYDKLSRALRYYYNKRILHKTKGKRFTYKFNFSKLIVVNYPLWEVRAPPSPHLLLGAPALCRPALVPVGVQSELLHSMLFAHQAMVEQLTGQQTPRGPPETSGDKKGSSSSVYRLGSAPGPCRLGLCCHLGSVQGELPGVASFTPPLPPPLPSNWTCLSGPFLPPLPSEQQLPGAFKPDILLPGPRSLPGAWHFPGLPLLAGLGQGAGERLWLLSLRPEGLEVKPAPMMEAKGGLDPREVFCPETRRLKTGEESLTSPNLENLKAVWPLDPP
The settings on record: protein: recombinant; tags: N-terminal GST; dsDNA, one strand shown. The method in brief: as §1

Another assay concerns the target T8, ETS2 (Homo sapiens, UniProt P15036 1-469).
T8 sequence: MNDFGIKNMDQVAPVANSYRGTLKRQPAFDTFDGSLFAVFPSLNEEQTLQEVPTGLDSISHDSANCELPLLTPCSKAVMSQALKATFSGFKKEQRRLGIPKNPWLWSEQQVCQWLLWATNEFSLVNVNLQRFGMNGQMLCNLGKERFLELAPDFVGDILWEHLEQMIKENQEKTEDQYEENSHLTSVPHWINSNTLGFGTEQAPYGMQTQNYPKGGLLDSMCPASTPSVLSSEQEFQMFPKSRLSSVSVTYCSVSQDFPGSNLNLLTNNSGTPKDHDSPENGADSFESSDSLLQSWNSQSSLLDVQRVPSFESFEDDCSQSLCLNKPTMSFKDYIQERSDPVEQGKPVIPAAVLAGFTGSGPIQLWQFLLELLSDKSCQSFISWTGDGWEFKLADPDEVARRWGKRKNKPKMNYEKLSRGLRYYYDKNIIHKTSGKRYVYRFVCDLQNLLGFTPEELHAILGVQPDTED
The following applies: protein: recombinant; tags: N-terminal GST; dsDNA, one strand shown. The method in brief:
as §1

The target in a further assay is T9, SPDEF (Homo sapiens, UniProt O95238 1-335).
T9 sequence: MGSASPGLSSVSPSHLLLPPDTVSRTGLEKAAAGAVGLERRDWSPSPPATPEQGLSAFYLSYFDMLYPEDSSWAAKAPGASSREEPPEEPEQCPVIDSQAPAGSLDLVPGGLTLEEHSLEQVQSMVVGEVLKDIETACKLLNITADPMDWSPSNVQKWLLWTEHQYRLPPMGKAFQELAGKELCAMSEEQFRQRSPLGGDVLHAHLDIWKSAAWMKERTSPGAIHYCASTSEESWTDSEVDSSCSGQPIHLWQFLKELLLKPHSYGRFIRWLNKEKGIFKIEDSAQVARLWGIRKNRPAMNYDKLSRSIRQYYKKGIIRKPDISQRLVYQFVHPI
The following applies: protein: recombinant; tags: N-terminal GST; dsDNA, one strand shown. The method in brief: as §1

The target of the next assay is T10, ETV7 (Homo sapiens, UniProt Q9Y603 1-341).
T10 sequence: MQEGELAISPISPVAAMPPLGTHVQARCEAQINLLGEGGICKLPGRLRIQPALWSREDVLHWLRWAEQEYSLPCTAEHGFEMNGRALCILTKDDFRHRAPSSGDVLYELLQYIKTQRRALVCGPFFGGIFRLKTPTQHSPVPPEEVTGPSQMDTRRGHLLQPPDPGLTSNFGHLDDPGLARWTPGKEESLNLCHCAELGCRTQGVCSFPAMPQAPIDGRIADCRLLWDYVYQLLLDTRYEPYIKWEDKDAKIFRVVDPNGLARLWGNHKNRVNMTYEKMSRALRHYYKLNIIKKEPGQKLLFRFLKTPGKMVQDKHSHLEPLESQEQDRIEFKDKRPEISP
The following applies: protein: recombinant; tags: N-terminal GST; dsDNA, one strand shown. The essentials: as §1

In the next assay the target is T11, ELF5 (Homo sapiens, UniProt Q9UKW6-2 1-255).
T11 sequence: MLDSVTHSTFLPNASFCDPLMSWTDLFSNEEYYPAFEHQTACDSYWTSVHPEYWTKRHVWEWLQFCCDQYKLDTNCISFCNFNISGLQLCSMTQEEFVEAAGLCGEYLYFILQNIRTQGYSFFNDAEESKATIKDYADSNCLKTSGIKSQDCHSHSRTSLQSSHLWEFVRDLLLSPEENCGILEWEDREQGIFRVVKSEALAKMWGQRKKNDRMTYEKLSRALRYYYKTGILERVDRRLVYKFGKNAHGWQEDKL
The following applies: protein: recombinant; tags: N-terminal GST; dsDNA, one strand shown. The method in brief: as §1

The target in another assay is T12, ETV3 (Homo sapiens, UniProt P41162-2 1-143).
T12 sequence: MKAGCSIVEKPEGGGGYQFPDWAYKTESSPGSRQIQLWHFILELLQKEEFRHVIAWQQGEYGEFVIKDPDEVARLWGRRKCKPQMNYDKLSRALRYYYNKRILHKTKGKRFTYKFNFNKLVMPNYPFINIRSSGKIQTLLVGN
The settings on record: protein: recombinant; tags: N-terminal GST; dsDNA, one strand shown. The method in brief: as §1

The target in a further assay is ETV6 (Homo sapiens, UniProt P41212 1-452). The following applies: protein: recombinant; tags: N-terminal GST; dsDNA, one strand shown. The essentials:
as §1

Chain of ETV5 (P41161 whole entry): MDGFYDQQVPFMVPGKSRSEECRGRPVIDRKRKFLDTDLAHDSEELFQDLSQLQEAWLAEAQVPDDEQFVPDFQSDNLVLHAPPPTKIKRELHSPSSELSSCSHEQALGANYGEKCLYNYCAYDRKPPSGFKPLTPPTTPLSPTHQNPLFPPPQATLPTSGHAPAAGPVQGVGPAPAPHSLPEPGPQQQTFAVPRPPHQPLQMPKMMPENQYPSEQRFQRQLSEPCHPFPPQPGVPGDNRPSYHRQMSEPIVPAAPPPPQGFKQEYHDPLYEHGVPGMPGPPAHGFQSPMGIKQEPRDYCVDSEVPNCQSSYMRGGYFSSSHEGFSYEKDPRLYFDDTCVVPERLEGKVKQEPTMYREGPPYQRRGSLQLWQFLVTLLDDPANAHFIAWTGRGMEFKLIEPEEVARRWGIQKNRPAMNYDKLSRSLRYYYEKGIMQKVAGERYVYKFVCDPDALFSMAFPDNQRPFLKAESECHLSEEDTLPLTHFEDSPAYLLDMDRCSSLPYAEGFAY
Chain of HSF1 (Q00613 whole entry): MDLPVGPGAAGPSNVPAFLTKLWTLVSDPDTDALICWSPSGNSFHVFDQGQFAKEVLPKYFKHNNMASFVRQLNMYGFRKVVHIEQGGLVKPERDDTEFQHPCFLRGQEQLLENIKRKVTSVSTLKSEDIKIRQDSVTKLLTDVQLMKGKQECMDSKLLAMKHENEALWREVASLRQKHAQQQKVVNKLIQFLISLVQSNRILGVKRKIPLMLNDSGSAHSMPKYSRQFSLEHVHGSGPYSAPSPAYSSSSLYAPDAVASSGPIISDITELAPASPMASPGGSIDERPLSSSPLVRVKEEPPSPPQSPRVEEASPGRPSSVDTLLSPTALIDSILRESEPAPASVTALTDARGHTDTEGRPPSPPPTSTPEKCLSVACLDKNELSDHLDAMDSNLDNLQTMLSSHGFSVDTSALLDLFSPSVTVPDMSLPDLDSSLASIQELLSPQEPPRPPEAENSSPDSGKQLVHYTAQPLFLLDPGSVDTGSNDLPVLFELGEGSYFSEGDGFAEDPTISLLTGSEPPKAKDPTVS
Chain of CRX (O43186 whole entry): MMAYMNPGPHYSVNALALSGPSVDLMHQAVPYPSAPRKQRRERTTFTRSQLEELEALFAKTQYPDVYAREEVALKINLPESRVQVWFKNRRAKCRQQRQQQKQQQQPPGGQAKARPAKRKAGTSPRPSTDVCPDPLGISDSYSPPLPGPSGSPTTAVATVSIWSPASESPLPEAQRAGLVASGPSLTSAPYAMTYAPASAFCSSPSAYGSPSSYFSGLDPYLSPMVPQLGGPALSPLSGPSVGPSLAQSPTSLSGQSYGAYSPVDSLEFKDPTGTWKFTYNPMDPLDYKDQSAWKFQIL
Chain of ETV6 (P41212 whole entry): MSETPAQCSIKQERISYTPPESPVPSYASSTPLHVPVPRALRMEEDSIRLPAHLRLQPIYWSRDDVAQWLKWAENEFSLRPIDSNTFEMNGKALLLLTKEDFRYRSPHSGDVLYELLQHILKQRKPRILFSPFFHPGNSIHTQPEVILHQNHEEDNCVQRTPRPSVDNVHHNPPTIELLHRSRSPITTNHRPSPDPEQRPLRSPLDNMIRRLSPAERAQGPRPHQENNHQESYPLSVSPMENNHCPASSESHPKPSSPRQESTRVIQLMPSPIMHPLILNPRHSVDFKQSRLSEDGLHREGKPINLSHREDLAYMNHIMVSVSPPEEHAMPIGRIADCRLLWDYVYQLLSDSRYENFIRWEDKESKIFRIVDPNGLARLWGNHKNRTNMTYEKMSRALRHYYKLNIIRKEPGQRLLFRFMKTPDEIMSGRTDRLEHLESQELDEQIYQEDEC
Chain of ETV1 (P50549 whole entry): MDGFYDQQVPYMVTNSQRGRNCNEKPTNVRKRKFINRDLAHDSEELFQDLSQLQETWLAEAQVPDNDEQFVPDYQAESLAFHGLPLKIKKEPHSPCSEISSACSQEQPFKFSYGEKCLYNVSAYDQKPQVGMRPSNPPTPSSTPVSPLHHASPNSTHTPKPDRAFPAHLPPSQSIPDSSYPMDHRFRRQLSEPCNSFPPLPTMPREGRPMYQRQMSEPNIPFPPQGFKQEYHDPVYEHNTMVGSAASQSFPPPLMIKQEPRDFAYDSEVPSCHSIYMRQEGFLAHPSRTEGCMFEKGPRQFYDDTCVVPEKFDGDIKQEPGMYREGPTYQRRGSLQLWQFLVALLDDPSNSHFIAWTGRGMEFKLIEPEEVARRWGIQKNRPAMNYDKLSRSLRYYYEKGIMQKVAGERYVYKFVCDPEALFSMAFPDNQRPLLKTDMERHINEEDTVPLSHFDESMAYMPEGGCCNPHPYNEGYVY

On to CTTCAT, for which the binding signal is 1.46 fold enrichment (6-mer frequency, TF over GST control) in the assay with FEV; 1.49 fold enrichment (6-mer frequency, TF over GST control) with ETV5; 1.34 fold enrichment (6-mer frequency, TF over GST control) with HSF1; 1.36 fold enrichment (6-mer frequency, TF over GST control) in the assay with SPIC; 1.4 fold enrichment (6-mer frequency, TF over GST control) with ELF4; 1.53 fold enrichment (6-mer frequency, TF over GST control) with ELK4. Besides, the binding signal with ETV2 is 1.39 fold enrichment (6-mer frequency, TF over GST control); with ELF3, 1.56 fold enrichment (6-mer frequency, TF over GST control); in the assay with CRX, 1.3 fold enrichment (6-mer frequency, TF over GST control); in the assay with ETV1, 1.5 fold enrichment (6-mer frequency, TF over GST control); in the assay with ERF, 1.35 fold enrichment (6-mer frequency, TF over GST control); with ETV3L, 1.52 fold enrichment (6-mer frequency, TF over GST control). For the same sequence, the binding signal is 1.43 fold enrichment (6-mer frequency, TF over GST control) in the assay with ETS2; 1.43 fold enrichment (6-mer frequency, TF over GST control) with SPDEF; 1.46 fold enrichment (6-mer frequency, TF over GST control) with ETV7; 1.44 fold enrichment (6-mer frequency, TF over GST control) with ELF5; 1.46 fold enrichment (6-mer frequency, TF over GST control) with ETV3; 1.33 fold enrichment (6-mer frequency, TF over GST control) with ETV6.
